# Records with an inconclusive call do not appear. Values without a mark were called inactive. Calls of active or inactive are those of the source. Calls follow the shape of the dose curve; as a rule, active = well fitted inhibition curve with a large enough effect; inconclusive = small, poorly fitted or top-dose-only effect; inactive = flat fitted curve, though single readings scatter. Starred links: 1 amine or outer side, 2 acyl side, 3 side chain; linkers in the order of their positions; H or OH if unused. Positions of bridges follow the written chain, without caps; N, C: chain ends. Non-standard residues stand in square brackets, D forms with d. Residues, ends and D or L forms follow the SMILES beside them. Chains are numbered I, II in the order given. Actinocin(9to1) = Cc1c2oc3c(C)ccc(C(=O)[*:1])c3nc-2c(C(=O)[*:2])c(N)c1=O; NMeV = CN[CH](C(=O)O)C(C)C; Sar = CNCC(=O)O
# System: Zika virus NS2B-NS3 protease
# Assay: Primary screen GU AMC qHTS for Zika virus inhibitors (AID 1347154); also: nearly all actives have a fitted effect of over 70% in size;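 as to activity change, negative = inhibition: 0% = no-inhibitor control and -100% = no-enzyme control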
# Conditions: Zika NS2B-NS3 unlinked protease, AMC fluorogenic substrate; series mostly up to 54.1 µM; activity change, negative = inhibition: at the top concentration
# In short: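 Unlinked Zika NS2B hydrophilic domain/NS3 protease domain noncovalent complex (25 nM final) in 10 mM Tris-HCl pH 8.0, 0.01% Tween 20, with AMC peptide substrate. Fluorescence (ex 340, em 450 nm) change over 15 min, room temperature; percent inhibition fitted to 4-parameter Hill equation.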
# Potency is read from the fitted curve at half-maximal effect.
SMILES,Potency,"activity change, negative = inhibition [%]"
CC(C)[C@H](CO)Nc1nc(Nc2cccc(Cl)c2)c2ncn(C(C)C)c2n1,inactive,
O=C(C[C@@H]1CC=CCCC(=O)O[C@H](c2ccccc2)CNC1=O)NCc1ccc(Cl)cc1,,9.21
COC(=O)[C@H](CCCN=C(N)N)NS(=O)(=O)c1ccc(C)cc1,,15.8
OCc1ccccc1O[C@@H]1O[C@H](CO)[C@H](O)[C@H](O)[C@H]1O,,6.85
COC(=O)[C@@H]1CC2=CC(=O)CC[C@]2(C)[C@@]23O[C@@H]2C[C@@]2(C)[C@H](CC[C@@]24CCC(=O)O4)[C@@H]13,,12.9
COc1ccnc2[nH]cc(C(=O)C(=O)N3CCN(C(=O)c4ccccc4)C[C@@H]3C)c12,,4.44
C=CC[C@@H]1C=C(C)C[C@H](C)C[C@H](OC)[C@H]2O[C@@](O)(C(=O)C(=O)N3CCCC[C@H]3C(=O)O[C@H](C(C)=C[C@@H]3CC[C@H](O)[C@H](OC)C3)[C@@H](C)[C@@H](O)CC1=O)[C@@H](C)C[C@@H]2OC,,29.2
CC(=O)NCC(=O)N1[C@H]2CC[C@H]1c1cc(Nc3ncc(C(F)(F)F)c(NC4CCC4)n3)ccc12,,-0.531
O=C1NC(O)CCN1[C@@H]1O[C@H](CO)[C@H](O)[C@H]1O (stereo not given in full),,4.99
COC1=C2C[C@@H](C)C[C@H](OC)[C@@H](O)[C@@H](C)C=C(C)[C@H](OC(N)=O)[C@@H](OC)C=CC=C(C)C(=O)NC(=CC1=O)C2=O,,-22.6
CC(C)(C)c1nc2c3cc[nH]c(=O)c3c3cc(F)ccc3c2[nH]1,,2.74
COc1cc2ncnc(Nc3cccc(Br)c3)c2cc1OC,inactive,
CS[C@H]1SC[C@@H]2C(=O)N(C)[C@H](C(C)C)C(=O)OC[C@H](NC(=O)c3cnc4ccccc4n3)C(=O)N[C@H](C)C(=O)N(C)[C@@H]1C(=O)N(C)[C@H](C(C)C)C(=O)OC[C@H](NC(=O)c1cnc3ccccc3n1)C(=O)N[C@H](C)C(=O)N2C,,-1.7
O=C(NC1CC1)c1cccc(-c2ccc3c(NC(=O)C4CC4)n[nH]c3c2)c1,,11.5
CCCCC(=O)O[C@]1(C(=O)CO)[C@@H](C)C[C@H]2[C@@H]3CCC4=CC(=O)C=C[C@]4(C)[C@@]3(F)[C@@H](O)C[C@@]21C,,-8.31
"Cc1c2oc3c(C)ccc(C(=O)NC4C(=O)NC(C(C)C)C(=O)N5CCCC5C(=O)N(C)CC(=O)N(C)C(C(C)C)C(=O)OC4C)c3nc-2c(C(=O)NC2C(=O)NC(C(C)C)C(=O)N3CCCC3C(=O)N(C)CC(=O)N(C)C(C(C)C)C(=O)OC2C)c(N)c1=O (stereo not given) (I: TVP[Sar][NMeV] / II: TVP[Sar][NMeV]; ester I:1-I:C, II:1-II:C; linker I:N-II:N via Actinocin(9to1); configuration not given here)",inactive,
O=C(NCc1ccccc1)[C@H](Cc1ccccc1)NC(=O)[C@@H]1O[C@@H]1C(=O)NCCc1ccc(O)cc1,,-3.98
Oc1cc2c(cc1O)C1c3ccc(O)c(O)c3OCC1(O)C2 (stereo not given),24.1 µM (active),

SMILES,Potency,"activity change, negative = inhibition [%]"
C[C@H](NC(=O)Cc1cc(F)cc(F)c1)C(=O)N[C@H](C(=O)OC(C)(C)C)c1ccccc1,,4.92
C=CC(=O)Nc1cc(NC(=O)c2ccc(C)c(NC(=O)c3ccno3)c2)cc(C(F)(F)F)c1,,2.6
COc1cc(OC)c(C=CS(=O)(=O)Cc2ccc(OC)c(NCC(=O)O)c2)c(OC)c1,,-5.74
NC(=O)N1CCC(CC(=O)N2CCC([C@H]3c4ncc(Br)cc4CCc4cc(Cl)cc(Br)c43)CC2)CC1,,-7.77
CON=C(C(=O)N[C@@H]1C(=O)N2C(C(=O)O)=C(CSC(=O)c3ccco3)CS[C@H]12)c1csc(N)n1,,-4.45
CC(C)(O)CC[C@@H](O)[C@](C)(O)[C@H]1CC[C@@]2(O)C3=CC(=O)[C@@H]4C[C@@H](O)[C@@H](O)C[C@]4(C)[C@@H]3CC[C@]12C,,2.63
CCCCCCCCCCCCc1ccc(S(=O)(=O)Nc2nncs2)cc1,,2.59
COC1=C(OC)C(=O)C(CC=C(C)CCC=C(C)CCC=C(C)CCC=C(C)CCC=C(C)CCC=C(C)CCC=C(C)CCC=C(C)CCC=C(C)CCC=C(C)C)=C(C)C1=O,,3.24
CCOc1cc2ncc(C#N)c(Nc3ccc(OCc4ccccn4)c(Cl)c3)c2cc1NC(=O)C=CCN(C)C,,67.3
C[C@H](CCC(=O)O)[C@H]1CC[C@H]2[C@@H]3[C@H](O)C[C@@H]4C[C@H](O)CC[C@]4(C)[C@@H]3CC[C@]12C,,-12.8
CC1(C)O[C@@H]2C[C@H]3[C@@H]4CCC5=CC(=O)C=C[C@]5(C)[C@@H]4[C@@H](O)C[C@]3(C)[C@]2(C(=O)CO)O1,,-2.14
Cc1noc(-c2ccc(CSCCC(=O)O)cc2)c1NC(=O)OC(C)c1ccccc1Cl (stereo not given),,-4.24
CCc1c(O)cc(O)c(C(=O)c2ccc(OCCN3CCOCC3)c(OC)c2)c1CC(=O)N(CCOC)CCOC,,-3.25
CCN(C(=O)c1c(O)c2c(Cl)cccc2n(C)c1=O)c1ccccc1,,1.93
COC(=O)[C@@H]1[C@H]2C[C@@H]3c4[nH]c5ccccc5c4CCN3C[C@@H]2CC[C@@H]1O,,-7.72
C[C@H](NCc1ccc2c(c1)nc(NC(=O)c1ccc(-c3cn[nH]c3)s1)n2CCc1ccccc1)C(C)(C)C,,-3.86
Cn1cc(-c2cnn3c(N)c(Br)c([C@H]4CCCNC4)nc23)cn1,,8.3
